Measurements published in PubChem BioAssay AID687014 (The Scripps Research Institute Molecular Screening Center, 2013).
The campaign covered roughly 370,000 compounds. About 6,800 (1.8%) were called active. The entries come from a sample that favours actives as a whole. Unmarked numbers belong to inactive results.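 How the source made its calls: active means activation above a cutoff set at the mean of all screened compounds plus 3 SD (cut at about 10% in these data); inactive means the rest.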

The compounds below were run on Nuclear hormone receptor DAF-12 (Heterodera glycines), GAL4 fusion (assay: H. glycines DAF-12 receptor agonists, primary screen, cell-based, luminescence, HEK293, GAL4 fusion, UAS-luciferase (AID 687014;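 further: 0% = DMSO wells and 100% = sodium butyrate wells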)). Settings: HEK293 GAL4-hgDAF12 UAS-luciferase reporter, agonist luminescence; at 6.8 µM; hits give high values; normalized to butyrate control.

SMILES	activation
CC1CCCN(c2cccc3c2S(=O)(=O)N(Cc2ccc(F)cc2)[C@@H](C)[C@H](c2ccccc2)O3)C1 (stereo partly drawn)	2.2%
COc1ccc2cc(C(=O)C3CCCN(C(=O)c4sc(C)nc4C)C3)ccc2c1 (stereo not drawn)	-1.02%
CCCN(C(=O)CSc1nnc(N)s1)c1c(N)n(Cc2ccccc2)c(=O)[nH]c1=O	-3.79%
O=S1(=O)c2ccc(Br)cc2-n2nncc2CN1Cc1cccc(Cl)c1	6.32%
CC(C)c1cccc(-c2csc(C(O)c3ccccc3)n2)c1 (stereo not drawn)	5.67%
c1ccc(Cc2c(-c3ccco3)nc3c4ccccc4ccn23)cc1	22.7% (active)
Cc1ccc(-c2nc(-c3ccncc3)no2)c(C)c1	12.5% (active)
CC(C)Oc1ccc(/C=C(\NC(=O)/C=C/c2ccco2)C(=O)NCCc2nc3ccccc3[nH]2)cc1	-4.59%
COC(=O)C[C@H]1C=C[C@@H](NS(=O)(=O)c2ccc(C)cc2)[C@@H](CO)O1	3.19%
COc1ccc2nc(N3CCN(C(=O)c4ccc([N+](=O)[O-])o4)CC3)sc2c1	-2.68%
N#Cc1ccccc1OC[C@@H](O)CN1CCC(C(O)(c2ccccc2)c2ccccc2)CC1	-4.54%
O=C(Nc1ccccc1F)c1ccc2c(c1)OCO2	11.2% (active)
CC(c1ccccn1)N(CCN(C)C)C(=S)Nc1ccccc1F (stereo not drawn)	0.46%
COc1ccc(CC(=O)NCc2nnc(SCC(=O)Nc3ncc(C)s3)n2C)cc1	3.07%
CCCCNc1ccc(C(=O)Nc2cccc(C)n2)cc1[N+](=O)[O-]	1.4%
Cn1ncc2c(NNC(=O)Cc3cccc4ccccc34)ncnc21	-0.95%
Cc1ccc(-c2csc(-c3c[nH]c4ccccc34)n2)cc1	13.1% (active)
CCCCCCCCN1C(=O)[C@@H](CC(=O)NCc2ccccc2)C[C@@]2(C(=O)OC)C1=C[C@H](C(C)(C)C)O[C@@H]2C	-1.53%
N#Cc1ccccc1NC(=O)c1cccc(COc2ccc(Cl)cc2Cl)c1	12.7% (active)
CCn1c2ccc(F)cc2c2nnc(SCCN3CCOCC3)nc21	0.7%
O=C(COC(=O)/C=C/c1ccc2c(c1)OCO2)NC1CCS(=O)(=O)C1 (stereo not drawn)	-2.83%
COc1ccc(C(=O)Nc2sc(C)c(C)c2CN2CCOCC2)cc1	11.8% (active)
CCOc1ccc(S(=O)(=O)NCC2CCCO2)cc1 (stereo not drawn)	-0.13%
CC(=O)c1ccc(OC(=O)N2CCOCC2)cc1	1.11%

SMILES	activation
COCCCNC(=O)C[C@H]1C[C@@]2(C(=O)OC)C(=C[C@H](C(C)(C)C)O[C@@H]2C)N(Cc2ccc(Cl)cc2Cl)C1=O	-0.78%
C#CCN(C[C@@H]1[C@@H](OC(=O)NC2CC2)[C@@H](OC(=O)NC2CC2)Cn2c(=O)ccc(=O)n21)S(=O)(=O)c1ccc(C)cc1	-1.94%
CC1=C(C(=O)N2CCOCC2)CC(CC(=O)NCCCN(C)C)C(=O)N1Cc1ccc(C(C)(C)C)cc1 (stereo not drawn)	1.86%
O=C(Nc1cccc(Cl)c1Cl)c1ccccc1NC(=O)C1CC=CCC1C(=O)O (stereo not drawn)	5.07%
CCOC(=O)C1(Cc2ccccc2)CCN(Cc2cn(C(C)=O)c3ccccc23)CC1	1.22%
O=C(OC12CCCN(C1)/C(=C/c1cccnc1)C2)C1CCCC1 (stereo not drawn)	-3.6%
Nc1ccc2c(c1)C(O)c1ccc(Cl)cc1-2 (stereo not drawn)	2.17%
O=C(COC(=O)c1cnc(Cl)c(Cl)c1)NCc1ccco1	-3.41%
COc1ccc(S(=O)(=O)Nc2ccc3c(c2)C(=O)N([C@H](C)CO)C[C@H](C)[C@@H](CN(C)C)OCCCC[C@H](C)O3)cc1	-1.86%
COc1ccc(N2CCN(CCNS(=O)(=O)c3ccc([N+](=O)[O-])cc3)CC2)cc1	-4.01%
COC(=O)c1c(-c2ccc(OC)cc2)c2c(c3c4cc(OC)ccc4n(S(=O)(=O)c4ccc(F)cc4)c13)C(=O)N(C)C2	-2.44%
Brc1ccc2nc(N3CCCC3)sc2c1	14.3% (active)
COCCNC(=S)N(C)[C@H]1C[C@H]2c3[nH]c4ccccc4c3CCN2C[C@H]1[C@H](C)O	0.91%
CN1C[C@]2(C=C3CCCCC3n3c(=O)n(-c4ccccc4)c(=O)n32)N=C1NC(=O)c1ccccc1 (stereo partly drawn)	2.4%
OC(c1ccccc1)(c1ccccc1)C1CCN(CCCOc2ccc(-c3ccsc3)cc2)CC1	-3.48%
O=C(COC(=O)c1ccc(F)cc1)NCCCc1ccccc1	-2.09%
O=C(Nc1cccc(O)c1)c1ccc(C(=O)c2ccccc2)o1	15.9% (active)
CCOC(=O)C1=CN(Cc2ccc(Br)cc2)S(=O)(=O)N(C)C1C (stereo not drawn)	0.23%
COC(=O)C1CN(CC(C)C)CCS(=O)(=O)N1Cc1ccc(F)cc1 (stereo not drawn)	-3.03%
COc1ccc(OC)c(CNC(=O)Cn2nc(C)c3c(C)n(-c4ccc(C)cc4)nc3c2=O)c1	-2.32%
CC(=O)Nc1ccc(OC[C@@H](O)CN2CCC(C(O)(c3ccccc3)c3ccccc3)CC2)cc1	2.46%
Cc1cc(C)nc(NC(=O)/C=C/c2ccc(Cl)cc2)n1	-0.13%
O=C(c1c[nH]c2ccccc12)N1CCC(Oc2cccnc2)CC1	4.09%
COc1ccc(NC(=O)c2cc([N+](=O)[O-])ccc2NC(=O)CNC2CCCCC2C)c(OC)c1 (stereo not drawn)	1.77%

SMILES	activation
Cc1cc(N)n2nc(-c3ccc(C(C)(C)C)cc3)cc2n1	20% (active)
Cn1c(-c2ccco2)nc2cc3ccccc3cc21	19.3% (active)
COC(=O)c1cccc(Cn2ccc3ccc(-c4ccc5ccn(C(=O)C6CCCCC6)c5c4)cc32)c1	3.04%
O=S1(=O)c2ccc(Br)cc2OC[C@H](Cc2ccccc2)N1Cc1cn(Cc2ccccc2)nn1	-1.13%
Cn1cnc(C(F)(F)F)c1-c1ccc([N+](=O)[O-])cc1	0.97%
O=C(NCc1ccc(Cl)cc1)C1CCCN(c2nc3ccccc3o2)C1 (stereo not drawn)	-0.62%
CCOC(=O)N1CCN(C(=O)C[C@H]2C[C@@]3(C(=O)OC)C(=C[C@H](C(C)(C)C)O[C@@H]3C)N(Cc3ccc(Cl)cc3Cl)C2=O)CC1	0%
CC1(C(=O)Nc2cccc(Oc3ccccc3)c2)CCN1Cc1ccccc1Cl (stereo not drawn)	-0.38%
CC(=O)Nc1ccc(NC(=O)c2ccc3c(c2)C(=O)N(c2ccccc2C)C3=O)cc1	0.55%
Nn1c(SCC(=O)Nc2cccc3ccccc23)nnc1-c1cc(-c2ccc(F)cc2)n[nH]1	-2.56%
CC(C)NC(=S)N1CCN(S(C)(=O)=O)CC1	2.81%
COC(=O)[C@]12C[C@H](CC(=O)NCc3cccc(C(F)(F)F)c3)C(=O)N(Cc3ccc4c(c3)OCO4)C1=C[C@H](COCc1ccccc1)O[C@@H]2C	1.05%
O=C(Nc1ccon1)c1sc2ccccc2c1Cl	11.2% (active)
COc1ccc(-c2cc3ncccc3cn2)cc1	14.3% (active)
CCC(=O)Nc1ccc2c(c1)C(=O)N(C)[C@H]1CC[C@H](CC(=O)NCCOC)O[C@@H]1CO2	-3.11%
O=C(CSc1nc2ccccc2s1)N=Nc1c(O)[nH]c2ccccc12	-2.84%
Cn1c(=NC(=O)c2ccco2)sc2cccc(F)c21	20.1% (active)
CCN(CC)S(=O)(=O)c1cc(C(=O)Nc2ccccn2)ccc1C	12.3% (active)
CNc1cncc(-c2cccc(C(=O)N3CCOCC3)c2)n1	-2.58%
N#CCC[C@H]1CC[C@]2(CCCN(Cc3ccc(Cl)cc3)C2)O1	-2.81%
Cc1cc(C)nc(NC(=S)N2CCN(c3ccc(C(F)(F)F)cn3)CC2)c1	-6.42%
CN1CCN(CCNC(=O)Nc2ccccc2[N+](=O)[O-])CC1	0.56%
COC(=O)c1sc(NC(=O)COC(=O)C2CCC2)c(C(=O)OC)c1C	0.97%
CC1CC(C)CN(CCCNC(=O)c2csc3c2CCCCC3)C1 (stereo not drawn)	1.68%

SMILES	activation
O=C(CN1CCSCC1)N/N=C/c1ccc(Cl)cc1	-0.9%
C[C@H]1CN([C@@H](C)CO)C(=O)CCCn2nncc2CO[C@@H]1CN(C)C(=O)Nc1ccc(N2CCN(C)CC2)cc1	-1.55%
O=C(Nc1ccc(Cl)cn1)c1ccc2c(c1)OCCO2	18.1% (active)
O=C(CP(=O)(c1ccccc1)c1ccccc1)N1CCOCC1	1.84%
Cc1ccc(C)c(NC(=O)CCC(=O)N/N=C2/CC(=O)CC(C)(C)C2)c1	-0.63%
CC(=O)Nc1ccc(NC(=S)NC(=O)c2ccc([N+](=O)[O-])c(C)c2)cc1	-2.56%
CCN(C(=O)[C@@H](C1CC1)[C@@H](O)c1ccc2ccccc2c1)c1ccccc1	-0.8%
O=C(CCc1ccccc1F)N1CCN(c2ccccc2)CC1	0.77%
O=C(CN1CCCc2ccccc21)NCc1ccc(F)cc1	1.21%
CC(=O)c1sc(N/N=C\c2ccc(C)cc2)nc1C	11.2% (active)
CSCC[C@H](NC(=O)OC(C)(C)C)C(=O)N/N=C/c1cc2ccc(C)cc2nc1Cl	-1.8%
Cc1cccc(N2C(=O)SC(SC(=Nc3ccccc3)Nc3ccccc3)C2=O)c1 (stereo not drawn)	12.4% (active)
O=C(c1cnn2ccccc12)N1CCc2ccccc21	16.5% (active)
O=C(NCCCN1CCOCC1)c1ccccc1NS(=O)(=O)c1ccc(F)cc1	-1.36%
CCN(CC)C(=O)CC[C@H]1CC[C@]2(CCCN(Cc3ccc(Cl)cc3)C2)O1	-2.24%
Brc1ccc(-c2nnc(-c3ccccc3)o2)o1	11.2% (active)
CC(C)(C)c1nnc(NC(=O)C2c3ccccc3Oc3ccccc32)s1	0.43%
O=c1c2ccccc2nc2n1C(CSc1ccc(Cl)cc1)CN2 (stereo not drawn)	-1.24%
N#Cc1ccc(C2=CC(=O)C[C@H](c3ccc(Cl)cc3)C2)cc1	-2.41%
Cc1cccc(NC(=O)Cc2ccc(Br)cc2)n1	3%
COC(=O)C1=C(C)N(Cc2ccccc2C(F)(F)F)C(=NCc2ccc(OC)cc2)NC1c1cccc(C(F)(F)F)c1 (stereo not drawn)	-1.71%
